{
  "source": "PubChem BioAssay (NCI)",
  "note": "The panel holds about 83,000 compounds, 20% with a hit somewhere; the sample as a whole holds those more often.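 Growth was measured after 48 h exposure to one concentration of compound in 96-well plates. Values under 10 count as active.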 The source made the active and inactive calls.",
  "data": [
    {"system": "M14 melanoma", "test": "NCI-60 one-dose screen, 48 h (100 = growth as untreated, 0 = no growth, -100 = all killed)", "details": "10 µM", "method": "Growth inhibition of the M14 human tumor cell line is measured as a screen for anti-cancer activity. Cells are grown in 96 well plates and exposed to the test compound for 48 hours. Compounds are tested at a single concentration, which is 10^-5 M for most compounds. The reported endpoint is percent growth (GI% or GIPRCNT), where numbers from 0 - 100% represent growth inhibition, and numbers from -100% - 0 represent cell death. For example, a value of 40 represents 60% growth inhibition. A value of 0 means no net growth occurred over the course of the experiment. A value of -40 indicates 40% of cells at the beginning of the experiment died by the end of the experiment. A value of -100 means all cells are dead at the end of the experiment.\nNCI-60 Human Tumor Cell Lines Screen was performed using the standard one-dose NCI protocol, which is described in more detail at https://dtp.cancer.gov/discovery_development/nci-60/default.htm.\nCompounds with GIPRCNT values below 10 were considered active. Activity score was based on GIPRCNT using the following formula: […]\nScore is 0 for GIPRCNT values of 100 or above, 50 for GIPRCNT values of 0, and 100 for GIPRCNT values of -100.", "values": [
      {"compound": "CC(=O)Oc1ccccc1C(=O)NC([Se])=NC1CCCCC1", "growth": "20.7% (inactive)"},
      {"compound": "O=C(/C=C/c1ccco1)c1nc2ccccc2n1Cc1ccc(Br)cc1", "growth": "26.2% (inactive)"},
      {"compound": "CC(C)C[C@H](NC(=O)CNC(=O)C[C@H]1O[C@@H]2OC3(C)CC[C@H]4[C@H](C)CC[C@@H]([C@H]1C)[C@@]24OO3)B(O)O", "growth": "-43.8% (active)"},
      {"compound": "O=C(/C=C/c1ccccc1)c1nc2ccccc2n1Cc1ccc(F)cc1", "growth": "-20.8% (active)"},
      {"compound": "CC(C)N=C([Se])NC(=O)c1cccs1", "growth": "8.28% (active)"},
      {"compound": "COc1cc2cc(C(=O)N3C[C@@H](CCl)c4c3cc(OC(=O)N3CCN(C(=O)CCC(=O)N5CCN(C)CC5)[C@@H]5CSSC[C@@H]53)c3ccccc43)[nH]c2c(OC)c1OC", "growth": "-81.7% (active)"},
      {"compound": "COc1cc2cc(C(=O)N3C[C@@H](CCl)c4c3cc(OC(=O)N3CCN(C)[C@@H]5CSSC[C@@H]53)c3ccccc43)[nH]c2c(OC)c1OC", "growth": "-79% (active)"},
      {"compound": "COc1cc(OC)c(/C=C/C(=O)c2nc3ccccc3n2Cc2ccc(F)cc2)c(OC)c1", "growth": "103% (inactive)"},
      {"compound": "C[C@H]1[C@H](OC(=O)CCC(=O)Nc2cnccn2)O[C@@H]2OC3(C)CC[C@H]4[C@H](C)CC[C@@H]1[C@@]24OO3", "growth": "35.9% (inactive)"},
      {"compound": "COCCOCCOCCOc1ccc(-n2cc(-c3ccc(O[C@H]4O[C@@H]5OC6(C)CC[C@H]7[C@H](C)CC[C@@H]([C@H]4C)[C@@]57OO6)cc3)nn2)cc1", "growth": "32% (inactive)"},
      {"compound": "CC12CCC3(CCC(=O)NCCCNc4ccnc5cc(Cl)ccc45)[C@@](C)(OO[C@]3(C)O1)O2", "growth": "-2.43% (active)"},
      {"compound": "CC1=C(CCC=NNC(N)=O)C2=C(C)C3(CC3)[C@@](C)(O)C(=O)C2=C1", "growth": "-35.8% (active)"},
      {"compound": "CC[C@]12C=CCN3CC[C@@]4(c5ccc(OC)cc5N(C)[C@H]4[C@@](O)(C(=O)OC)[C@@H]1OC(=O)CCCC[P+](C1CCCCC1)(C1CCCCC1)C1CCCCC1)[C@@H]32", "growth": "-83.5% (active)"},
      {"compound": "CC1=C(C=O)C2=C(C)C3(CC3)[C@@](C)(O)C(=O)C2=C1", "growth": "13.6% (inactive)"},
      {"compound": "CC(=O)Oc1ccccc1C(=O)[Se]C(=NC(C)C)NC(C)C", "growth": "-92.7% (active)"},
      {"compound": "CC1=C(CCC=O)C2=C(C)C3(CC3)[C@@](C)(O)C(=O)C2=C1", "growth": "-56.8% (active)"},
      {"compound": "COc1ccc2cc([C@H](C)C(=O)[Se]CCC#N)ccc2c1", "growth": "-63.9% (active)"},
      {"compound": "CC(=C\\C(=O)Oc1ccc2c3c1OC1C(O)CCC4(O)C(C2)N(CC2CCC2)CCC314)/C=C1\\CCCc2ccccc21", "note": "(stereo not given)", "growth": "-51.4% (active)"},
      {"compound": "COc1ccc(OC)c(/C=C/C(=O)c2nc3ccccc3n2Cc2ccc(F)cc2)c1", "growth": "-7.79% (active)"},
      {"compound": "O=C(/C=C/c1ccco1)c1nc2ccccc2n1Cc1ccc(F)cc1", "growth": "88.2% (inactive)"},
      {"compound": "C#CC[Se]C(=O)c1ccc2n[se]nc2c1", "growth": "54.9% (inactive)"},
      {"compound": "Cc1c2oc3c(C)ccc(C(=O)N[C@@H]4C(=O)N[C@H](C(C)C)C(=O)N5CCC[C@H]5C(=O)N(C)CC(=O)N(C)[C@@H](C(C)C)C(=O)OC4C)c3nc-2c(C(=O)N[C@@H]2C(=O)N[C@H](C(C)C)C(=O)N3CC(=O)C[C@H]3C(=O)N(C)CC(=O)N(C)[C@@H](C(C)C)C(=O)OC2C)c(N)c1=O", "note": "(stereo not given in full)", "growth": "-8.68% (active)"},
      {"compound": "C=CC[Se]C(=O)c1cncc(C(=O)[Se]CC=C)c1", "growth": "-86.7% (active)"},
      {"compound": "CN(C)CCc1cn(C2CCC2)c2cccc(O)c12", "growth": "15.9% (inactive)"},
      {"compound": "CC12OOC(C)(OO1)C2CCC(=O)NCCCNc1ccnc2cc(Cl)ccc12", "note": "(stereo not given)", "growth": "86% (inactive)"},
      {"compound": "CC12OOC(C)(OO1)C2CCC(=O)NCCNc1ccnc2cc(Cl)ccc12", "note": "(stereo not given)", "growth": "105% (inactive)"},
      {"compound": "O=C(/C=C/c1ccc(Cl)cc1Cl)c1nc2ccccc2n1Cc1ccc(F)cc1", "growth": "59.8% (inactive)"},
      {"compound": "C[C@H]1[C@H](OC(=O)CCC(=O)N(CCCc2cn(-c3ccc(C#N)cc3)nn2)CCNc2ccnc3cc(Cl)ccc23)O[C@@H]2OC3(C)CC[C@H]4[C@H](C)CC[C@@H]1[C@@]24OO3", "growth": "48.1% (inactive)"},
      {"compound": "C[C@H]1[C@H](OC(=O)CCC(=O)N(CCCc2cn(-c3ccc(CN4CCOCC4)cc3)nn2)CCNc2ccnc3cc(Cl)ccc23)O[C@@H]2OC3(C)CC[C@H]4[C@H](C)CC[C@@H]1[C@@]24OO3", "growth": "-66.3% (active)"},
      {"compound": "CC[C@]12C=CCN3CC[C@@]4(c5ccc(OC)cc5N(C)[C@H]4[C@@](O)(C(=O)OC)[C@@H]1OC(=O)CCC[P+](c1ccc(C)cc1)(c1ccc(C)cc1)c1ccc(C)cc1)[C@@H]32", "growth": "-85.3% (active)"},
      {"compound": "O=C(/C=C/c1cccc(Br)c1)c1nc2ccccc2n1Cc1ccc(Br)cc1", "growth": "-31.7% (active)"},
      {"compound": "CC1=C(COCCOC(=O)c2ccc(S(=O)(=O)F)cc2)C2=C(C)C3(CC3)[C@@](C)(O)C(=O)C2=C1", "growth": "11.1% (inactive)"},
      {"compound": "CC[C@]12C=CCN3CC[C@@]4(c5ccc(OC)cc5N(C)[C@H]4[C@@](O)(C(=O)OC)[C@@H]1OC(=O)CCC[P+](C1CCCCC1)(C1CCCCC1)C1CCCCC1)[C@@H]32", "growth": "-78% (active)"},
      {"compound": "C=CC[Se]C(=O)c1ccc(C(=O)[Se]CC=C)s1", "growth": "-90% (active)"},
      {"compound": "O=C(/C=C/c1ccc(Cl)cc1)c1nc2ccccc2n1Cc1ccc(F)cc1", "growth": "16.1% (inactive)"},
      {"compound": "CC[C@]12C=CCN3CC[C@@]4(c5ccc(OC)cc5N(C)[C@H]4[C@@](O)(C(=O)OC)[C@@H]1OC(=O)CCCC[P+](c1ccc(C)cc1)(c1ccc(C)cc1)c1ccc(C)cc1)[C@@H]32", "growth": "-88.3% (active)"},
      {"compound": "COP(=O)(CC(F)(F)C(F)(F)F)OC", "growth": "-65.3% (active)"},
      {"compound": "CCC[Se]C(=O)c1ccc(C(=O)[Se]CCC)s1", "growth": "-63.4% (active)"},
      {"compound": "COC(=O)CCn1c(-c2ccc(-n3cc(-c4ccc(O[C@H]5O[C@@H]6OC7(C)CC[C@H]8[C@H](C)CC[C@@H]([C@H]5C)[C@@]68OO7)cc4)nn3)cc2)nc2ccccc21", "growth": "25.4% (inactive)"},
      {"compound": "O=C(/C=C/c1ccc(F)cc1)c1nc2ccccc2n1Cc1ccc(F)cc1", "growth": "-3.51% (active)"}
    ]}
  ]
}
